Screening results as filed in PubChem.
The list is not random: actives were taken first. Their share in the collection is about 22%.
Pf growth 48h: Primary qHTS for delayed death inhibitors of the malarial parasite plastid, 48 hour incubation. P. falciparum luciferase growth in erythrocytes, 48 h. Potency, µM (top dose mostly 28.7 µM), without a hit: at the highest dose activity change, negative = inhibition, actives largely listed as inhibitors. 310,000 tested, 5.9% active; further: potency means the concentration at half of the fitted maximal effect; on the % scale 0 is the no-effect control and ±100 the full control effect
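Parasite viability was followed by luminescence of a genomically integrated firefly luciferase. Cultures held 0.1% parasitemia at 2% hematocrit (final), incubated under 5% CO2 at 37 C.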
Pf growth 96h: Primary qHTS for delayed death inhibitors of the malarial parasite plastid, 96 hour incubation; P. falciparum luciferase reporter growth, 96 h; Potency, µM (top dose mostly 28.7 µM), without a hit: top-dose activity change, negative = inhibition, actives largely listed as inhibitors; 320,000 tested, 6.9% active; further: potency means the concentration at half of the fitted maximal effect; on the % scale 0 is the no-effect control and ±100 the full control effect
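Cell-based qHTS: luciferase-tagged P. falciparum in erythrocytes (2% hematocrit, 0.05% parasitemia final) incubated with compounds for 96 hours, 37 C, 5% CO2; luciferase detection reagent then added and luminescence measured.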
CHX counter: Cycloheximide Counterscreen for Small Molecule Inhibitors of Shiga Toxin; cell reporter, cycloheximide protein synthesis inhibition counterscreen; max response, %; AID 2314, 2010; 300,000 tested, 12% active; in the data active means max response mostly above about 13%, no sharp cut-off; inactive means mostly below about 14%; further: read at 38.3 µM for the half of the compounds with a filed dose; 0% is about no effect
LmPK inh: qHTS Assay for Inhibitors of Leishmania Mexicana Pyruvate Kinase (LmPK). Potency, µM (titrated, usually from 57.5 µM), inactives show at the highest dose activity change, negative = inhibition, most hits filed as inhibitors. AID 1721, 2009. purified LmPK, Kinase-Glo ATP luminescence, 1 h. Q27686. 290,000 tested, 0.37% active; further: potency means the concentration at half of the fitted maximal effect; on the % scale 0 is the no-effect control and ±100 the full control effect
Target sequence (Q27686 whole entry, looked up): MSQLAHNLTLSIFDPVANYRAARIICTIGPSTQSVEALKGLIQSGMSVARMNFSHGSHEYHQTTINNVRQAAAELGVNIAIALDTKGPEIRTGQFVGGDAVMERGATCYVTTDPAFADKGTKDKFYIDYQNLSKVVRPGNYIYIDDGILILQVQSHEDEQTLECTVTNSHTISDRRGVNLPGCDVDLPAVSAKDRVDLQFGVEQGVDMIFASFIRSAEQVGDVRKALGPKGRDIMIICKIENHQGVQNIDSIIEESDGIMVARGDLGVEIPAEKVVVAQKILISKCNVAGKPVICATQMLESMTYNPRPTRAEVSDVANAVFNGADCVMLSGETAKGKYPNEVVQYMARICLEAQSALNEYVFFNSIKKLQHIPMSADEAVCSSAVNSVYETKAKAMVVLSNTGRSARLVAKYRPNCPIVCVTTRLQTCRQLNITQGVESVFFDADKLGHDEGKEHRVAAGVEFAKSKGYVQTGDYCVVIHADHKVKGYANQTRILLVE
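Purified LmPK (0.1 nM) converted ADP (0.1 mM) to ATP with PEP (0.5 mM) in imidazole buffer pH 7.2 with KCl and MgCl2, 1 h at room temperature. ATP was read by Kinase-Glo luminescence; data normalized to uninhibited and no-enzyme controls.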
Shiga toxin inh: A qHTS for Small Molecule Inhibitors of Shiga Toxin; Vero cells, Shiga toxin protein synthesis inhibition reporter; inhibition, % at 38.7 µM; 290,000 tested, 9.2% active; AID 2315, 2010; in the data active means inhibition mostly above about 28%, no sharp cut-off; inactive means mostly below about 43%; further: 0% is about no effect
* hit, by the source's call; ? = inconclusive; . = not tested or not shown; [ ] = another dose, or the depositor's remark. Unless noted, the call rests on the fitted dose curve; in most records, active means well fitted inhibition curve with a large enough effect; inconclusive means small, poorly fitted or top-dose-only effect, or another doubt; inactive means no such curve, though single readings can be large or run the other way.

SMILES | Pf growth 48h | Pf growth 96h | CHX counter | LmPK inh | Shiga toxin inh
Cc1cc(=O)n2nc(N3CCC(C(=O)NC4CCCc5ccccc54)CC3)sc2n1 (stereo not drawn) | ? | 0.59µM* | -6 | 1% | -17
O=C(CC(=O)NC1CCCCC1)N/N=C/c1ccccc1F | 24% | 12% | -1 | 1% | -6
O=C(c1ccccc1C(=O)N(c1ccccc1)c1ccccc1)N1CCCCC1 | -4% | ? | -4 | 4% | -5
COc1ccc(C2/C=C\CN(C(=O)C3CC3)[C@H](Cc3ccccc3)C(=O)N2Cc2ccc(F)cc2)cc1 (stereo partly drawn) | 10µM* | ? | -4 | -6% | -4
COc1ccc2c(C(=O)c3ccc(Cl)cc3)n(CCCC(N)=O)[n+]([O-])c2c1 | 9.3µM* | ? | . | . | .
COC(=O)c1cc(OC)c(OC)c(OC)c1[N+](=O)[O-] | -5% | 12% | -2 | 6% | -6
COc1ccc(CCN(C)C2CCCN(S(=O)(=O)c3ccccc3)C2)cc1OC (stereo not drawn) | ? | -9% | -2 | 0% | -7
Cc1ccc(Cn2ccc(-c3cnc(-c4ccccc4)s3)n2)cc1 | . | 105% | 30* | -2% | 69*
COc1cc(/C=N/N(C)c2ccccc2)ccc1O | 305% | . | 31* | 1% | 88*
CCN(CC)c1ccc(C(=O)N/N=C(\C)c2ccc(O)cc2)cc1 | ? | 10µM* | -1 | 4% | -4
COc1cc(C)nc(NC(=S)N(C)C(=O)c2ccccc2)n1 | ? | -25% | 2 | -1% | 4
CC(=O)N=C1SC2CS(=O)(=O)CC2N1c1ccc(-c2nc3ccc(C)cc3s2)cc1 (stereo not drawn) | 89% | 165% | 18* | -1% | 54*
Cc1[nH]c2ccccc2c1N=Nc1ccccc1C(=O)O | ? | 10µM* | 17* | -5% | 48*
Cc1ccc(OCc2cc(C(=O)NCc3cc(F)ccc3C)no2)cn1 | -23% | 37% | 22* | -3% | 28*
O=[N+]([O-])c1ccc(CSc2nc3ccccc3[nH]2)cc1 | 125% | ? | 35* | -17% | 38*
OCCN(Cc1ccccc1)c1ncnc2sccc12 | 2% | 10% | -1 | -5% | -11
CCCNC(=S)N1CCC(C(=O)c2ccc(F)cc2)CC1 | -12% | 31% | -4 | -5% | 6
CC(/C=N/NC(=O)c1nnn(-c2nonc2N)c1C(C)C)=C\c1ccccc1 | 44% | 12% | 29* | 1% | 92
CC(Cc1ccccn1)NC(=O)c1ccc(OC2CCN(CCc3ccccc3)CC2)cc1 (stereo not drawn) | 12µM* | 13% | 29* | -3% | 47*
Cn1c(CNc2nc3ccccc3n2C)nc2ccccc21 | 282% | 138% | 68* | -3% | 77*
S=c1[nH]nc(-c2cc3c(s2)-c2ccccc2CC3)o1 | 36% | 34% | 30* | -14% | 56*
CN1CCN(C(=O)c2cnn3c2NC(c2ccccc2)CC3C(F)(F)F)CC1 (stereo not drawn) | -8% | 62% | 1 | 0% | -20
COc1ccccc1NC(=O)c1ccc(-c2ccccc2F)o1 | 43% | 6% | 28* | 1% | 70*
N#Cc1nc(-c2ccc(OCc3ccccc3)cc2)oc1NCc1cccnc1 | ? | ? | 2 | 4% | 40
CCC(C)NC(=O)c1cn(-c2cccc(OC)c2)c(=O)c2ccccc12 (stereo not drawn) | -21% | 12% | -1 | -7% | -5
SMILES | Pf growth 48h | Pf growth 96h | CHX counter | LmPK inh | Shiga toxin inh
CCc1cc2c(=O)c(-c3ccc4c(c3)OCO4)coc2c(CN(C)C)c1O | 9.3µM* | 13µM* | -3 | 6% | 8
Nc1c2c(nc3cccc(Cl)c13)N(c1ccccc1)CC2 | 17% | 7.4µM* | 2 | 2% | 3
O=C(NC1CCSC1=O)c1ccc(Oc2cccc(C(F)(F)F)c2)nc1 (stereo not drawn) | -17% | 14% | -2 | 2% | -23
Cc1c(Cl)cccc1NC(=O)[C@@H](NC(=O)c1ccccc1Cl)C(C)C | 3% | ? | -2 | -5% | 1
CC(NCC(=O)Nc1ccccc1C(=O)NC1CC1)c1ccc(S(C)(=O)=O)cc1 (stereo not drawn) | -22% | ? | . | . | .
COc1ccc(CCNC(=O)CCCOc2ccc(Cl)cc2)cc1OC | -17% | 15% | 9 | -7% | 6
O=C(CSc1nnc(C2COc3ccccc3O2)o1)N1CCCC1 (stereo not drawn) | ? | ? | 47* | 1% | 52*
O=C(Nc1ccc(Nc2ccccc2)cc1)c1ccco1 | ? | . | 49* | 1% | 139*
c1cncc(-c2nc3ccccc3o2)c1 | 47% | ? | 21* | -14% | 39
COc1ccc2oc(C(=O)OCc3c(C)noc3C)c(C)c2c1 | -16% | -1% | 3 | 0% | -14
COc1cccc(NC(=O)C2CCN(C(=O)NC3CCCCC3)CC2)c1 | -12% | ? | 5 | -3% | -2
Cc1nnc(SCC(=O)c2cc(C)n(-c3c(C)n(C)n(-c4ccccc4)c3=O)c2C)s1 | 8% | -5% | -4 | -4% | -6
O=C(Cc1ccc([N+](=O)[O-])cc1)N/N=C/c1ccc([N+](=O)[O-])o1 | ? | ? | 0 | 2% | 19
COc1ccc(Cc2nnc(NC(=O)C3CCCO3)s2)cc1OC (stereo not drawn) | 27% | ? | 1 | -4% | -7
O=C(Nc1ccccc1)C1=C[C@H](C2CCCCC2)C[C@H](OCc2ccc(CO)cc2)O1 | ? | ? | 43* | 4% | 55*
COc1cc(/C=N/NC(=O)CSc2ccccn2)ccc1O | -2% | 24% | 6 | -5% | 23
COc1cc(OC)cc(-c2nnc(NC(=O)CCS(=O)(=O)c3ccc(C)cc3)o2)c1 | 9% | ? | . | . | .
CC1(C)CC(N2CCN(Cc3ccccc3)CC2)=CC(=[N+]2CCCCC2)C1 | 0.83µM* | 0.52µM* | 0 | 1% | -3
O=[N+]([O-])c1ccc(C(O)CSC(=S)N2CCCCC2)cc1 (stereo not drawn) | 135% | 172% | 46* | 4% | 83*
COc1ccc(C(=O)c2c3ccccc3[n+]([O-])n2Cc2ccc(C(N)=O)cc2)cc1 | ? | 6.6µM* | . | . | .
COc1ccccc1NC(=O)c1cccc(NC(=O)c2ccco2)c1 | -20% | ? | -1 | 3% | -1
